Screening data: PubChem, National Center for Advancing Translational Sciences (NCATS)
The list is not random: actives were taken first. Their share in the collection is about 2.9%.
HEK293 cAMP ctrl = raises cAMP in parental HEK293 cells, TSHR agonist counter-screen; AID 938; 73,000 compounds, 2.5% hits; parental HEK293 CNG cAMP sensor, membrane potential fluorescence; Potency, µM (highest dose often 57.1 µM), hits mostly activators; active = well fitted activation curve with a large enough effect; inconclusive = small, poorly fitted or top-dose-only effect; inactive = no such curve, though single readings can be large or run the other way; also: nearly all actives have a fitted effect of over 55% in size
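Parental HEK 293 cells stably expressing a cAMP-gated CNG channel were loaded with membrane potential dye containing 100 uM RO 20-1724 for 60 min. Compound added for 30 min; depolarization read as fluorescence intensity at 590 nm.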
TSHR agonist = TSH receptor (human) agonism; P16473; HEK293-CNG-TSHR cells (CNG channel as cAMP sensor), membrane potential dye, cAMP; Potency, µM (doses to about 57.1 µM), most hits filed as activators; 73,000 compounds, 0.48% hits; AID 926; active = well fitted activation curve with a large enough effect in the main read-out, with a control signal flat, not every such curve was filed as active; inconclusive = small, poorly fitted or top-dose-only effect, or a change in a side signal; inactive = no such curve, though single readings can be large or run the other way; reference of the percent scale not stated here;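 also: the control signal comes from parental cells without the receptor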
Target sequence (P16473 whole entry, looked up): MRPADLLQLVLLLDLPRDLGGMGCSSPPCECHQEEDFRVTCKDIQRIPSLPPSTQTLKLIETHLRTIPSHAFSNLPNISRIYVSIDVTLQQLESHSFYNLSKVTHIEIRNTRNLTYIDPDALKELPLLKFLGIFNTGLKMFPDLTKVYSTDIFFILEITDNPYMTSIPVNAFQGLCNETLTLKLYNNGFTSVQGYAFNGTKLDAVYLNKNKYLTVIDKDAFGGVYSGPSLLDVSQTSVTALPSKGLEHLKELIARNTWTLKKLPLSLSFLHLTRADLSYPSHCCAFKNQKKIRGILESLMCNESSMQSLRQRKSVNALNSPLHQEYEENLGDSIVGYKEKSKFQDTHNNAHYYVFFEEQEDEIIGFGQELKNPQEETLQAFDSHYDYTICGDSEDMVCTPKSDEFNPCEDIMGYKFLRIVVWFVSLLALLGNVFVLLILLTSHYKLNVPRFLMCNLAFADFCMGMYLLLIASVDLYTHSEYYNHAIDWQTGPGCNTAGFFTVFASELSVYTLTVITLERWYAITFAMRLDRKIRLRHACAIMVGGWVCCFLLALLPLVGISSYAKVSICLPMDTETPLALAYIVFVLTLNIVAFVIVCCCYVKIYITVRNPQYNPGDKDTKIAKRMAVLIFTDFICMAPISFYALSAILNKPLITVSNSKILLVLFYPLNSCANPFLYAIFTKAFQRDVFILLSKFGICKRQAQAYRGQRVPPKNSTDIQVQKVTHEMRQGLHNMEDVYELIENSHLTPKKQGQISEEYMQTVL
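cAMP rise detected as CNG-channel membrane depolarization by fluorescent dye (emission 590 nm), 30 min after compound, following 60 min dye loading containing 100 uM RO 20-1724 at room temperature. Cells: TSHR/CNG HEK 293, with parental CNG HEK 293 as control.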
Large screens that a line does not name were inactive.

COC(=O)[C@@]1(Cc2ccccc2)[C@H]2c3cc(C(=O)N(C)C)n(Cc4ccccc4)c3C[C@H]2CN1C(=O)c1ccccc1	HEK293 cAMP ctrl 2.5µM, TSHR agonist inconclusive
Cc1nc(SCC(=O)NCc2ccco2)c2oc3ccccc3c2n1	none
Cc1ccc(S(=O)(=O)N2CCC(C(=O)NC3CCCCCC3)CC2)cc1	none
Cn1c(-c2ccc3c(c2)OCO3)cnc1N	none
CCCCCCCCCCCCCCC/C=C\[C@H](O)[C@@H](NC(=O)CCCCCCCCCCCCC)OC (tested in a mixture with another compound)	none
N#CCCn1c(=O)c(-c2ccc(Cl)cc2)nc2cnc(N3CCNCC3)nc21	none
Oc1ccc([C@@H]2CNCc3sccc32)cc1O	HEK293 cAMP ctrl 32µM, TSHR agonist inconclusive
O=C(O)C(NS(=O)(=O)c1cccc2cccnc12)c1ccccc1 (stereo unspecified)	none
N=C(N)SCCSC(=N)N	none
COC(=O)[C@@]1(Cc2ccc(OC)cc2)[C@H]2c3cc(C(=O)N(C)C)n(Cc4ccc(C(F)(F)F)nc4)c3C[C@H]2CN1C(=O)c1ccccc1	HEK293 cAMP ctrl 6.3µM, TSHR agonist inconclusive
O=C(CN1CCN(S(=O)(=O)c2ccc(Cl)cc2)CC1)Nc1ccc(F)cc1F	none
CN=C1N[C@H](c2ccccc2)N(c2ccccc2)S1	none
CCOC(=O)c1[nH]c(COC(=O)C2CC(=O)N(Cc3ccccc3)C2)c(C(=O)OCC)c1C (stereo unspecified)	HEK293 cAMP ctrl 25µM, TSHR agonist inconclusive
COC(=O)c1ccc(OCC2c3cc(OC)c(OC)cc3CCN2C(=O)c2ccco2)cc1 (stereo unspecified)	TSHR agonist 32µM
CCOc1ccccc1NC(=O)CSc1ncnc2c1oc1ccccc12	HEK293 cAMP ctrl 25µM, TSHR agonist inconclusive
Cc1cc(C)cc([N+](=O)[O-])c1	TSHR agonist inconclusive
COC(=O)[C@@]1(Cc2ccc(OC)cc2)[C@H]2c3cc(C(=O)N(C)C)n(CCSCCO)c3C[C@H]2CN1C(=O)c1ccccc1	none
COc1ccc(C(=O)N2CCC3(CCCN(c4ccncc4)C3)CC2)cc1	HEK293 cAMP ctrl 13µM, TSHR agonist inconclusive
CC1CCCN(c2nc3ccsc3c(=O)s2)C1 (stereo unspecified)	HEK293 cAMP ctrl 25µM, TSHR agonist inconclusive
O=C(O)CCc1ccc(-c2ccccc2)[nH]1	none
O=S(=O)(CCc1ccccc1)N1CCOCC1	none
C/C=C\C1=C(CO)C(=O)[C@@H]2OC2C1=O (stereo partly specified)	none
CC(C)CO/N=C1/C[C@@H](O)[C@@H](O)[C@@H]2[C@@H]3C(=O)N(C4CCCCC4)C(=O)[C@H]3CC[C@H]12	none
COC(=O)[C@@]1(Cc2ccc(F)cc2)[C@H]2c3cc(C(=O)N(C)C)n(Cc4c(CO)[nH]cc(C)c4=O)c3C[C@H]2CN1C(=O)c1ccccc1	none
COC(=O)[C@@]1(Cc2ccc(F)cc2)[C@H]2c3cc(C(=O)N(C)C)n(CC4CC4)c3C[C@H]2CN1C(=O)c1ccccc1	HEK293 cAMP ctrl 6.3µM, TSHR agonist inconclusive
O=c1c(-c2ccc(Cl)cc2)nc2cnc(N3CCOCC3)nc2n1-c1ccccc1	none
C(=C\c1ccccc1)/CSc1nnc(-c2ccccn2)n1Cc1ccco1	HEK293 cAMP ctrl 20µM, TSHR agonist inconclusive
FC(F)(F)c1cc(NC(=S)N2c3ccccc3-n3cccc3[C@H]2c2cccnc2)cc(C(F)(F)F)c1	none
N#CCCn1c(=O)cnc2cnc(Nc3ccccc3)nc21	none
C=CC[C@@H]1C=C[C@@H](O/N=C\[C@@H](OC)[C@H](C)/C=C\CC(=O)OC)[C@@H](CO)O1	none
O=C(NCc1ccccn1)[C@H]1C[C@@H]1[C@H](NP(=O)(c1ccccc1)c1ccccc1)c1ccccc1	none
Cn1c(=NC(=O)C2CCN(S(=O)(=O)c3cccs3)CC2)sc2ccccc21	TSHR agonist 25µM
Cc1cc(NC(=O)CS(=O)(=O)c2cn(Cc3ccccc3Cl)c3ccccc23)no1	HEK293 cAMP ctrl 25µM, TSHR agonist inconclusive
COc1ccccc1CN1CC[C@@]2(CCCN(C(=O)c3cccn3C)C2)C1	none
O=C(Nc1cccc(Cn2cccn2)c1)c1cc2c(s1)CCCC2	none (no result: TSHR agonist)
CCOc1ccc(NC(=O)C(C)Sc2nnnn2C)cc1 (stereo unspecified)	none
O=C(O)CCCc1ccc2ccccc2c1	none
c1ccc(-c2nn3c(-c4ccco4)nnc3s2)nc1	none
CCn1c(SCC(=O)N2CCCc3ccccc32)nnc1-c1cccs1	none
COC(=O)c1c(NC(=O)c2ccco2)sc(C(=O)Nc2ccc(F)cc2)c1C	HEK293 cAMP ctrl 25µM, TSHR agonist inconclusive
CCOc1ccccc1-n1c(SCC(=O)Nc2nccs2)nnc1-c1ccoc1C	HEK293 cAMP ctrl 13µM, TSHR agonist inconclusive
O=C(NCc1nc2ccccc2[nH]1)c1ccco1	none
C#CCCCO/N=C1/C[C@@H](O)[C@@H](O)[C@@H]2[C@@H]3C(=O)N(CCC(=O)OCC)C(=O)[C@H]3CC[C@H]12	none
Oc1ccc2cc(SSc3ccc4cc(O)ccc4c3)ccc2c1	TSHR agonist inconclusive
O=C(c1cc(C(F)(F)F)cc(C(F)(F)F)c1)N1CCC2(CCCN(c3ccncc3)C2)CC1	HEK293 cAMP ctrl 7.9µM, TSHR agonist inconclusive
C[C@@H]1CCCN(CP(=O)(c2ccccc2)c2ccccc2)C1	none
CCN(CC)C1=CC(=O)OC12CCCCC2	none
Cc1csc2nc(CSc3nc4ccccc4o3)c(Br)n12	HEK293 cAMP ctrl 25µM, TSHR agonist inconclusive
COc1ccc(-c2cc(C(=O)N/N=C/c3ccc(OC)c(OC)c3)[nH]n2)cc1	none
COC(=O)[C@@]1(Cc2ccc(OC)cc2)[C@H]2c3cc(C(=O)N(C)C)n(Cc4ccc(OC)c(OC)c4)c3C[C@H]2CN1C(=O)c1ccccc1	HEK293 cAMP ctrl 16µM, TSHR agonist inconclusive
COc1ccc(CCN(C)CCC[C@@](C#N)(c2cc(OC)c(OC)c(OC)c2)C(C)C)cc1OC	none (no result: TSHR agonist)
CCOCCOCC	none
CC(C)Oc1cc(O)c2c(c1)OCC=C2CCC(=O)O	none
COc1ccc(-c2nc3cnc(N4CCN(C)CC4)nc3n(-c3ccc(OC)cc3)c2=O)cc1	none
COc1ccc(C(c2nnnn2C(C)(C)C)N2CCN(c3nc4ccccc4s3)CC2)cc1 (stereo unspecified)	TSHR agonist 10µM
O=C(O)C[C@H](S)C(=O)O	none
CCn1c2ccccc2c2cc(NC(=O)C3CCN(S(=O)(=O)c4cccs4)CC3)ccc21	none
N[C@@H](Cn1cc(F)c(=O)[nH]c1=O)C(=O)O	none
Nc1cc(S(N)(=O)=O)ccc1SSc1ccc(S(N)(=O)=O)cc1N	none
Cc1ccc(OCC(=O)Nc2ccc3c(c2)nc(CCN2CCOCC2)n3C)cc1	HEK293 cAMP ctrl 25µM, TSHR agonist inconclusive
CCC[C@H](Sc1nc(N)nc2nc[nH]c12)C(=O)O	none
COc1ccccc1NC(=O)CSc1nnc(-c2ccccn2)n1Cc1ccco1	none (no result: TSHR agonist)
C[Si](C)(c1ccc(C(=O)O)cc1)c1ccc(C(=O)O)cc1	none
O=C1c2ccccc2C(=O)N1C[C@]1(C(=O)O)NCCS1(=O)=O	none
CC(C)(N)C(=O)N[C@@H]1C(=O)N2[C@@H]1SC(C)(C)[C@H]2C(=O)O	none
CCc1nnc(NC(=O)CSc2nnc(-c3ccoc3C)n2-c2ccc(C)cc2)s1	TSHR agonist 16µM
c1ccc(Cn2nnnc2C(c2ccccc2)N2CCN(c3nc4ccccc4s3)CC2)cc1 (stereo unspecified)	none
CCOC(=O)C1=C(C)NC(C)=C(C(=O)OCC)C1c1ccc(OC)cc1	none
CCc1nnc(NC(=O)CSc2nnc(-c3ccoc3C)n2-c2ccccc2)s1	none
COC(=O)[C@@]1(Cc2ccccc2)[C@H]2c3cc(C(=O)N(C)C)n(Cc4ccc(S(C)(=O)=O)cc4)c3C[C@H]2CN1C(=O)c1ccccc1	HEK293 cAMP ctrl 16µM, TSHR agonist inconclusive
O=C(N/N=C1/C[C@@H](O)[C@@H](O)[C@@H]2[C@@H]3C(=O)N(Cc4ccc5c(c4)OCO5)C(=O)[C@H]3CC[C@H]12)OCc1ccccc1	none
O=C(c1cc(C(F)(F)F)cc(C(F)(F)F)c1)N1CCC2(CC1)CCN(c1ccccn1)CC2	HEK293 cAMP ctrl 16µM, TSHR agonist inconclusive
COC(=O)[C@@]1(Cc2ccccc2)[C@H]2c3cc(C(=O)N(C)C)n(Cc4ccsc4Br)c3C[C@H]2CN1C(=O)c1ccccc1	HEK293 cAMP ctrl 3.2µM, TSHR agonist inconclusive
CC1CCN(C(c2ccccc2)c2nnnn2C(C)(C)C)CC1 (stereo unspecified)	HEK293 cAMP ctrl 20µM, TSHR agonist inconclusive
COC(=O)c1cc2occc2n1CC(=O)Nc1cc(OC)cc(OC)c1	none
CC(=O)OC[C@@H]1O[C@@H](O/N=C2/C[C@@H](O)[C@@H](O)[C@@H]3[C@@H]4C(=O)N(C(C)(C)C)C(=O)[C@H]4CC[C@H]23)[C@H](OC(C)=O)[C@H](OC(C)=O)[C@@H]1OC(C)=O	none
CC(N)CN (stereo unspecified)	none
CCC(=O)[C@]12O[C@@]3(C4C(=O)OCCC41)N(CC)C(C)=C(C(=O)OC)C(c1ccccc1)N3C2=O (stereo partly specified)	none
